{"source": "ChEMBL document CHEMBL3988442", "about": "“University of Dundee, Small-Polar-MMV Screening Library” (2021)", "note": "Among all 48,000 compounds or so, about 13,000 (27%) showed an effect of 50% or more. This is one part of the list.", "data": [{"test_system": "Wolbachia pipientis", "assay": "Anti-Wolbachia Cell-Based Screen", "format": "functional", "parameters": "scale not given: in the data most compounds retested in dose-response had high values", "settings": "5 µM", "units": {"Percent Effect": "%"}, "values": [{"smiles": "CCn1ccc(C(=O)N2CCCN(Cc3ccccc3F)CC2)cc1=O", "Percent Effect": -3.557}, {"smiles": "COc1ccc(F)c(CN2CCCC3(CCN(C(=O)CSC)C3)C2)c1", "note": "(stereo not drawn)", "Percent Effect": -11.54}, {"smiles": "CC(=O)N1CCN(CCNS(=O)(=O)c2cc(F)cc(F)c2)CC1", "Percent Effect": 102.1}, {"smiles": "CN(Cc1cn2c(n1)CN(C1CCOCC1)CC2)Cc1ccco1.O=C(O)C(F)(F)F.O=C(O)C(F)(F)F", "Percent Effect": 4.973}, {"smiles": "CCC(=O)Nc1cccc(OCC(=O)N(C)Cc2cc(COC)[nH]n2)c1", "Percent Effect": -13.78}, {"smiles": "c1csc(-c2nnc(CSCCN3CCOCC3)o2)c1", "Percent Effect": 0.2217}, {"smiles": "Cc1ccc(CN2C[C@H](OCC3CCOCC3)[C@H]3COC[C@H]32)o1.O=C(O)C(F)(F)F", "Percent Effect": 113.3}, {"smiles": "Cc1cc(C)n(-c2nc(C(=O)NCCS(=O)(=O)N3CCCCC3)cs2)n1", "Percent Effect": 95.89}, {"smiles": "CCOC(=O)c1ccc(Nc2ccc(OC)c(N3CCCC3=O)c2)nc1", "Percent Effect": -0.2575}, {"smiles": "c1ccc(-c2nc(CNCCn3cccn3)cs2)cc1", "Percent Effect": 17.11}, {"smiles": "COCCn1ccnc1CN1CCc2[nH]cnc2C1c1cccc(O)c1", "note": "(stereo not drawn)", "Percent Effect": 85.01}, {"smiles": "O=C(NC1CC1)C1CNCCN1C(=O)CCc1ccc2c(c1)OCO2", "note": "(stereo not drawn)", "Percent Effect": 13.7}, {"smiles": "CCc1nc(C2CCCN(C(=O)c3ccc4[nH]nnc4c3)C2)no1", "note": "(stereo not drawn)", "Percent Effect": 1.903}, {"smiles": "CC(Cn1cccn1)NC(=O)NCCN1CCCCCC1=O", "note": "(stereo not drawn)", "Percent Effect": -10.88}, {"smiles": "O=S(=O)(NCCc1ccccc1C(F)(F)F)N1CCOCC1", "Percent Effect": 96.69}, {"smiles": "CN(Cc1cccs1)C1CCC[C@@H]2CN(C(=O)c3cccn3C)C[C@H]12", "note": "(stereo partly drawn)", "Percent Effect": 17.98}, {"smiles": "CCN(C)CC1CCN(C(=O)Nc2ccc(C)cc2)C1", "note": "(stereo not drawn)", "Percent Effect": -10.96}, {"smiles": "COCCN(C)CCN1CC2(CCN(C3CCCCC3)CC2)OC1=O", "Percent Effect": 5.41}, {"smiles": "COc1cc(C(=O)Nc2nc(C)no2)ccc1C", "Percent Effect": -1.332}, {"smiles": "CC(C)(C)c1cn(CC2CCCN(c3cnc4ccccc4n3)C2)nn1", "note": "(stereo not drawn)", "Percent Effect": 0.2574}, {"smiles": "CCN1C[C@H]2C3(CCN(S(C)(=O)=O)CC3)CC[C@@]2(C(=O)N(C)C)C1.O=C(O)C(F)(F)F", "Percent Effect": -24.55}, {"smiles": "Cc1occc1C(=O)N1CCOCC2(CCN(Cc3nccs3)C2)C1.O=C(O)C(F)(F)F", "note": "(stereo not drawn)", "Percent Effect": -1.117}, {"smiles": "CCO[C@H]1CO[C@@]2(CCCN(Cc3nc(C)cs3)C2)C1.O=C(O)C(F)(F)F", "Percent Effect": -3.246}, {"smiles": "CCn1c(N)nc2cc(C(=O)N3CCCOCC3)cnc21", "Percent Effect": -12.44}, {"smiles": "Cc1cnc(N2CCN3C[C@H](OCc4cccc(C)n4)C[C@H]3C2)nc1.O=C(O)C(F)(F)F.O=C(O)C(F)(F)F.O=C(O)C(F)(F)F", "Percent Effect": -4.424}, {"smiles": "N#Cc1ccnc(NCc2cc3n(n2)CCCN(C(=O)C2CCC2)C3)c1", "Percent Effect": 115.4}, {"smiles": "CC(C)(C)NC(=O)C1CSCN1S(=O)(=O)c1cccc(F)c1", "note": "(stereo not drawn)", "Percent Effect": 1.077}, {"smiles": "O=C(Cc1cccnc1)N1CCC2(CC1)CCN(C1CCOCC1)CC2.O=C(O)C(F)(F)F.O=C(O)C(F)(F)F", "Percent Effect": 1.334}, {"smiles": "Cc1nc2cc(=O)[nH]n2c(C)c1CC(=O)Nc1cnn(C)c1", "Percent Effect": -2.134}, {"smiles": "Cc1ccc(C(=O)NCCCN(C)S(C)(=O)=O)cc1-n1cccc1", "Percent Effect": 108.6}, {"smiles": "CN(C)CCOCC1CN(Cc2ccncc2)Cc2nnn(C)c21.O=C(O)C(F)(F)F.O=C(O)C(F)(F)F.O=C(O)C(F)(F)F", "note": "(stereo not drawn)", "Percent Effect": 96.02}, {"smiles": "Cn1c(C(=O)NC2CCCC2)nc2c1CCN(Cc1ccccc1)C2", "Percent Effect": 4.267}, {"smiles": "Cc1ccc(N2N=C(C(=O)O)S(=O)(=O)c3cccnc32)cc1", "Percent Effect": 88.09}, {"smiles": "O=C(O)C(F)(F)F.O=C1CC[C@H]2[C@H](CCN2c2ccccn2)N1CC1CCOCC1", "Percent Effect": -16.88}, {"smiles": "COCCNC(=O)Cn1cc2c(n1)c(C)nn2C", "Percent Effect": 124.1}, {"smiles": "N#Cc1cccc(N2CCCC(CO)(CCOc3ccccc3)C2)n1", "note": "(stereo not drawn)", "Percent Effect": -9.375}, {"smiles": "Cc1c(NC(=O)NCC(C)N2CCOCC2)cccc1OC(F)F", "note": "(stereo not drawn)", "Percent Effect": -9.929}, {"smiles": "Cn1cc(-c2cc(C(F)F)n3nc(CCC(=O)O)nc3n2)cn1", "Percent Effect": 133.7}]}]}
